Source: PubChem BioAssay
Sampled rows, rich in hits. Any-hit rate of the full collection: about 6.5%.
Vaccinia Venus = qHTS for Stage-Specific Inhibitors of Vaccinia Orthopoxvirus: Venus Reporter Primary qHTS; Potency, µM (top dose mostly 36.5 µM), most hits filed as inhibitors; 0.46% of 330,000 active; Vaccinia virus Venus reporter expression, fluorescence; AID 720580, 2013; calls by dose curve; tested in A549 cells; note: nearly all actives have a fitted effect of over 30% in size
LASV entry inh = qHTS for Inhibitors of binding or entry into cells for Lassa Virus | 1.2% of 300,000 active | AID 540256, 2011 | Potency, µM (series often up to 37.9 µM), actives largely listed as inhibitors | Lassa virus pseudotype entry inhibition, cell reporter; calls by dose curve; tested in HEK293 cells; note: nearly all actives have a fitted effect of over 50% in size
Vaccinia mCherry = qHTS for Stage-Specific Inhibitors of Vaccinia Orthopoxvirus: mCherry Reporter Primary qHTS; 0.63% of 310,000 active; Potency, µM (highest dose often 36.5 µM), hits mostly inhibitors; Vaccinia virus mCherry reporter infection, fluorescence; calls by dose curve; tested in A549 cells; note: nearly all actives have a fitted effect of over 35% in size
MARV entry inh = qHTS for inhibitors of binding or entry into cells for Marburg Virus | Marburg virus pseudotyped entry inhibition, cell reporter | Potency, µM (doses to about 37.8 µM), most hits filed as inhibitors | 1.8% of 300,000 active | AID 540276, 2011; calls by dose curve; tested in HEK293 cells
HCMV inh = qHTS Assay for inhibitors of the human cytomegalovirus (HCMV). HFF cells, HCMV-luciferase reporter, 72 h; stronger effect = lower value. activity change, negative = inhibition, % at 57.5 µM. 4.5% of 410,000 active. AID 1259415, 2018; in the data active = activity change below about -60%; inconclusive = no clear call, values can overlap the other calls; inactive = above about -39%
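After 16 h attachment at 37C, HFF cells received test compound and HCMV-luciferase (1 PFU/cell); reporter luminescence read 72 h later, data normalized against buffer-only and known inhibitor Salinomycin.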
FMDV inh = High Throughput Screening for Foot and Mouth Disease Virus Antivirals | FMDV antiviral cell-based qHTS | Potency, µM (titrated, usually from 57.9 µM), most hits filed as inhibitors | 1.2% of 410,000 active; calls by dose curve; tested in HEK293T cells; note: read-out not given here; nearly all actives have a fitted effect of over 45% in size
Hits are given with their value; ! = not active in a repeat.

Screening Cc1ccc(NC(=O)C(C)Sc2nnc(C)n2CC2CCCO2)cc1 (stereo not given) returned Vaccinia Venus inactive, LASV entry inh inactive, Vaccinia mCherry inactive, MARV entry inh inactive, HCMV inh -71 and FMDV inh inactive.
`C=CCN(c1ccccc1OC)S(=O)(=O)c1cccc(C(=O)OCC(=O)N2CCOCC2)c1` gave HCMV inh inactive and FMDV inh inactive.
CCN(c1ccccc1)S(=O)(=O)c1ccc(N2CCN(c3ccc(O)cc3)CC2)nc1 was read as Vaccinia Venus inactive, LASV entry inh 7.9µM, Vaccinia mCherry inactive, MARV entry inh inconclusive, HCMV inh inconclusive and FMDV inh inconclusive.
COc1cccc(S(=O)(=O)N2CCN(C(=O)c3ccco3)CC2)c1 was read as Vaccinia Venus inactive, LASV entry inh inactive, Vaccinia mCherry inactive, MARV entry inh inconclusive, HCMV inh -86 and FMDV inh inactive.
`Cc1oc(-c2ccc(C(=O)Nc3cccc(C(F)(F)F)c3)cc2)nc1CSc1ccccc1` gave Vaccinia Venus inconclusive, LASV entry inh inactive, Vaccinia mCherry inconclusive, HCMV inh -98.1 and FMDV inh inconclusive.
Screening CN(C)c1ccc(C(=O)Nc2cccc(-c3nc4cccnc4s3)c2)cc1 returned Vaccinia Venus inactive, LASV entry inh inconclusive, Vaccinia mCherry inactive, MARV entry inh inactive, HCMV inh inactive and FMDV inh inactive.
Screening COc1ccccc1CNC(=O)C1CCN(C2=NS(=O)(=O)C(c3ccc(C)c(C)c3)=C2C)CC1 returned Vaccinia Venus inactive, LASV entry inh inactive, Vaccinia mCherry inactive, HCMV inh -64 and FMDV inh inconclusive.
`O=C(Nc1ccc(C(=O)N2CCOCC2)cc1)c1cc(-c2cccnc2)nc2ccc(Br)cc12` gave Vaccinia Venus inactive, LASV entry inh inconclusive, Vaccinia mCherry inactive, MARV entry inh inconclusive, HCMV inh -106.7 and FMDV inh inconclusive.
Screening COc1ccc(N2C(=O)NC3CC2(C)Oc2ccccc23)cc1OC (stereo not given) returned Vaccinia Venus inconclusive, LASV entry inh inconclusive, MARV entry inh inactive, HCMV inh -62 and FMDV inh inactive.
O=C1c2ccccc2C(=O)N1CCCCc1cn(C[C@H]2CC[C@@H]([C@@H]3CC[C@H](Cn4cc(CCCCN5C(=O)c6ccccc6C5=O)nn4)O3)O2)nn1 was read as Vaccinia Venus inactive, Vaccinia mCherry inactive, HCMV inh inactive and FMDV inh 25.1µM.
`Cc1ccccc1C(O)(Cc1ccccc1)C1CN2CCC1CC2` (stereo not given) gave Vaccinia Venus inactive, LASV entry inh inconclusive, Vaccinia mCherry inconclusive, MARV entry inh inconclusive, HCMV inh inactive and FMDV inh inactive.
`CCSc1nnc2n(-c3cccc(C)c3)c(=O)c3c4c(sc3n12)CCCC4` gave Vaccinia Venus inactive, LASV entry inh inactive, Vaccinia mCherry inactive, MARV entry inh inactive, HCMV inh inactive and FMDV inh inconclusive.
COc1ccc(-c2c/c(=N\c3nc(-c4ccccc4)c(C)s3)c3ccccc3o2)cc1O was read as Vaccinia Venus inconclusive, LASV entry inh inconclusive, MARV entry inh inconclusive, HCMV inh -96 and FMDV inh inconclusive.
For O=C(CSc1nc2ccccc2[nH]1)Nc1nc(-c2cccc(Br)c2)cs1 the results were Vaccinia Venus inactive, LASV entry inh inactive, Vaccinia mCherry inactive, MARV entry inh inactive, HCMV inh inactive and FMDV inh inactive.
Screening COc1ccc(CNC(=O)Cn2c(=O)nc(-c3ccccc3)c3cc(Cl)ccc32)cc1OC returned Vaccinia Venus inactive, LASV entry inh inconclusive, Vaccinia mCherry inactive, HCMV inh inactive and FMDV inh inactive.
CCNc1ncc2nc(-c3ccc(Cl)cc3)c(=O)n(Cc3ccc(F)cc3)c2n1 was read as FMDV inh inactive.
Screening Clc1ccc(-c2cc3ncc4c(n3n2)-c2ccccc2OC4)cc1 returned Vaccinia Venus inactive, LASV entry inh inconclusive, Vaccinia mCherry inactive, MARV entry inh inactive, HCMV inh inactive and FMDV inh inactive.
CC(=O)Nc1ccc(-c2nccc3[nH]nc(-c4cccc(C(F)(F)F)c4)c23)cc1 was read as HCMV inh -102.0.
CCCCSCCCNC(=O)CN1C(=O)c2cccnc2Oc2ccc(Cl)cc21 was read as Vaccinia Venus inactive, LASV entry inh inactive, Vaccinia mCherry inactive, HCMV inh inactive and FMDV inh inactive.
`CCN(CC)C(=O)c1sc2c(c1C)c(=O)n(-c1ccc(Cl)c(Cl)c1)c(=O)n2Cc1cc(=O)n2c(C)cccc2n1` gave Vaccinia Venus inactive, LASV entry inh inactive, Vaccinia mCherry inactive, HCMV inh inactive and FMDV inh inconclusive.
Screening CCOC(=O)N/N=C/c1c(C)c(C(=O)c2ccc(F)cc2)n2ccccc12 returned Vaccinia Venus inactive, LASV entry inh inactive, Vaccinia mCherry inactive, MARV entry inh inactive, HCMV inh inconclusive and FMDV inh inactive.
Screening Cc1ccc(NC(=O)c2ccncc2)cc1S(=O)(=O)N(C)C returned Vaccinia Venus inactive, LASV entry inh inactive, Vaccinia mCherry inactive, MARV entry inh inactive, HCMV inh inactive and FMDV inh inactive.
Screening Cc1c(Cl)c([N+](=O)[O-])nn1Cc1ccc(C(=O)N/N=C\c2cccc(Br)c2)o1 returned Vaccinia Venus 28.2µM, LASV entry inh inactive, MARV entry inh inconclusive, HCMV inh inactive and FMDV inh inactive.
CCc1ccc(NC(=O)CCc2ccc(CC)o2)cc1 was read as Vaccinia Venus inactive, LASV entry inh inactive, Vaccinia mCherry inactive, MARV entry inh inactive, HCMV inh inactive and FMDV inh inactive.
`CCCCCn1c(CCNC(=O)c2cccc(C)c2)nc2ccccc21` gave Vaccinia Venus inactive, LASV entry inh inactive, Vaccinia mCherry inactive, MARV entry inh inconclusive, HCMV inh inactive and FMDV inh inactive.
`COc1ccc(-c2ccc3oc(-c4ccc(OC)cc4)c(C#CCO)c3c2)cc1` gave Vaccinia Venus inconclusive, Vaccinia mCherry inactive, HCMV inh -92 and FMDV inh 8.9µM.
For Cc1ncc2c(c1CNC(=O)c1ccc3c(c1)OCO3)CCN(C(=O)c1cc3ccccc3o1)C2 the results were Vaccinia Venus inactive, Vaccinia mCherry inactive and FMDV inh inactive.
`Cc1ccc2nc(NC(=O)c3cccc(-c4cc5ccccc5oc4=O)c3)sc2c1` gave Vaccinia Venus inactive, LASV entry inh inconclusive, Vaccinia mCherry inactive, MARV entry inh inconclusive and HCMV inh -89.4.
Screening CCN(CC)CCNC(=O)C1=C(OC)CC(N)=C(Cl)C1 returned MARV entry inh inactive.
For COc1ccc(-c2nc(CS(=O)(=O)CC(=O)NCCc3cc(OC)ccc3OC)c(C)o2)cc1 the results were LASV entry inh inactive, MARV entry inh inconclusive, HCMV inh -71 and FMDV inh inactive.
CN=c1scc(-c2ccc(F)cc2)n1/N=C/c1ccc(O)c(O)c1 was read as Vaccinia Venus inactive, LASV entry inh inconclusive, Vaccinia mCherry inconclusive, MARV entry inh 18µM, HCMV inh -67 and FMDV inh 1.3µM.
